Laboratory results as given in PubChem BioAssay AID1010 (Sanford-Burnham Center for Chemical Genomics, 2008).
In all, about 48,000 compounds went through this assay and about 160 (0.33%) were called active. Many of the other results were omitted from the sample, so actives are more common in it than they were. A number with no mark means an inactive call.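 Rule for the calls: active = survival measured by cellular ATP above 50% at 15 µg/ml in the first screen; inactive = the rest.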

test: protection against thapsigargin ER stress killing – CSM14.1 cells, ATP luminescence, primary screen (AID 1010); conditions: CSM14.1 thapsigargin ER stress survival, active compounds read high, screened at 15 µg/mL (by protocol);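 note: cell death triggered by about 15 µM thapsigargin; ATP read 24 h after thapsigargin was added; plate controls were thapsigargin with DMSO for no effect and DMSO without thapsigargin for full effect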

SMILES | relative survival (cellular ATP)
CC1(C)CC(=O)C2=C(C1)NC1=C(C(=O)CC(C)(C)C1)C2c1ccccc1Cl | 9.2%
CC(=O)c1c(-c2ccccc2)c2cc(C)ccc2[nH]c1=O | -1.1%
CC(C)(C)C(=O)CN1C2=NCCN2c2ccccc21 | -3.6%
CCOC(=O)C(=Cc1ccc(-c2cccc(Cl)c2Cl)o1)C(=O)OCC | 5.9%
COc1ccc(C2/C(=C(\O)c3ccccc3)C(=O)C(=O)N2CCCCCC(=O)O)c(OC)c1 (centres undefined) | -3.4%
CC1=C(C(=O)Nc2ccccc2)C(c2ccc3c(c2)OCO3)NC(=S)N1 (centres undefined) | 10.1%
O=C1CCCC2=C1C(c1ccc(Cl)cc1)Nc1ccc(C(=O)c3ccccc3)cc1N2 (centres undefined) | 72.5% (active)
CCOC(=O)C1=NN(C(=O)c2ccc(Cl)cc2)C(O)(C(C)(C)C)C1 (centres undefined) | 11.8%
CSCCOC(=O)COc1ccc(/C=N/NC(=O)c2ccc(CN3CCOCC3)cc2)cc1 | 9.5%
CCOc1ccc(-n2c(O)c(C=C3C=CC=N3)c(=O)[nH]c2=O)cc1 | 2.3%
CC(=O)N1C(=O)c2cccc3cccc1c23 | 17.3%
CC(C)(C)CC(C)(C)NC(=O)CSc1nc2ccccc2[nH]1 | 12.7%
Cc1c(OCC(=O)c2ccc(F)cc2)ccc2c3c(c(=O)oc12)CCCC3 | 0.4%
O=C(Nc1nc(-c2ccc3ccccc3c2)cs1)c1ccc(Cl)cc1[N+](=O)[O-] | 2%
CC1=C(C#N)c2nc(N)c(C#N)c(C)c2/C1=C/c1ccc(-c2cccc(Cl)c2Cl)o1 | -6.8%
COc1ccc(NC(=O)/C(C#N)=C/c2ccccc2[N+](=O)[O-])cc1 | 2.4%
N#Cc1ccc(/C=N/Nc2nc(-c3ccccc3)cs2)cc1 | 5.1%
NS(=O)(=O)c1cccc(C(=O)Nc2ccc([N+](=O)[O-])cc2)c1 | 4.7%
Oc1c(/C=C2/C=Nc3ccccc32)sc(=S)n1Cc1ccccc1 | 11%
COc1ccc(C2CC(C(F)(F)F)n3nc(C(=O)NCCc4ccccc4)c(Cl)c3N2)cc1OC (centres undefined) | 2.7%
O=C(NCCC1=CCCCC1)c1cc(Cl)ccc1[N+](=O)[O-] | 5.6%
O=C(Nc1cccc(Br)c1)c1ccc(N2C(=O)c3cccnc3C2=O)cc1 | 4.6%
O=C(O)CCN1C(=O)/C(=C/c2ccc(-c3cc(Cl)ccc3Cl)o2)SC1=S | 64% (active)

SMILES | relative survival (cellular ATP)
Cc1cccc(C)c1OCC(=O)Nc1sc2c(c1C(N)=O)CCC2 | 10.1%
COc1ccccc1CC(=O)Nc1ccc(F)cc1F | 6.1%
Cc1ccc(-c2[nH]ncc2/C=N/NC(=O)c2ccc(Br)cc2)cc1 | 3.5%
Cc1nn(C(=O)C23CC4CC(CC(C4)C2)C3)c(C)c1Sc1ccc([N+](=O)[O-])cc1 | 6.7%
COC(=O)C1=C(C)NC2=C(C(=O)c3ccccc32)C1c1ccc(-c2ccc([N+](=O)[O-])cc2C)o1 (centres undefined) | 7.6%
CCOc1cc(C=C2C(=O)c3ccccc3C2=O)ccc1OCc1ccc(Cl)cc1Cl | 11.4%
O=C(CCc1ccccc1)Nc1ccccc1-c1ccccc1 | 2.5%
CCCCOC(=O)C1=C(C)NC2=C(C(=O)CC(c3ccccc3)C2)C1c1ccc(O)c([N+](=O)[O-])c1 (centres undefined) | 3.8%
CC1=C(C(=O)Nc2ccccc2)C(c2ccco2)N2C(=O)CSC2=N1 (centres undefined) | 2.3%
O=C(NCc1cccnc1)c1cnn2c(C(F)(F)F)cc(-c3cccs3)nc12 | 2.5%
O=[N+]([O-])c1ccc(C2Nc3ccc(Br)cc3C3C=CCC32)cc1 (centres undefined) | 6.4%
Cc1ccc([N+](=O)[O-])cc1NC(=O)C12CC3CC(CC(C3)C1)C2 | -1.4%
CCN1C(=O)/C(=C/c2ccc(NC(=O)c3ccc4ncccc4c3)cc2)SC1=S | 8.8%
COc1ccc(C2CC(=O)C3=C(C2)Nc2ccccc2NC3c2ccc(SC)cc2)cc1 (centres undefined) | 7.4%
CC(C)=N/N=C1/NC(=O)C(CC(=O)Nc2ccc(C)c(C)c2)S1 (centres undefined) | 2%
Cc1c(C#N)c2nc3ccccc3n2c(=O)/c1=C\c1c(O)n(-c2ccc(Br)cc2)[nH]c1=O | -1.2%
Cc1cc(=O)oc2cc(OCC(=O)OCc3ccccc3)ccc12 | 1.2%
CN1C(=O)C(=Cc2cc(Br)c(O)c(I)c2)C(=O)N(C)C1=O | -1%
COc1ccc(CN2CCN(C(=O)c3cccc(Cl)c3)CC2)cc1OC | 2.9%
O=c1[nH]c(=S)n(-c2cccc(Cl)c2)c(O)c1/C=C1/C=CC=N1 | 8.4%
Clc1ccc(/C=N\N2CCN(C(c3ccccc3)c3ccccc3)CC2)cc1 | 9.1%
CCCCCCCCC(=O)N/N=C/c1ccsc1C | 2.5%
COc1ccc(Br)cc1-c1nc2nnc(C)n2[nH]1 | 7.4%

SMILES | relative survival (cellular ATP)
COCCCNC(=O)c1ccccc1C | 0.6%
NC(=O)c1ccccc1N=Cc1ccccc1[N+](=O)[O-] | 1.7%
O=C(NCc1ccncc1)c1cccc([N+](=O)[O-])c1 | 2.2%
CCOc1c(Br)cc(/C=C2/C(=O)NN(c3ccccc3)C2=O)cc1OC | 5%
COc1cc(OC)cc(C(=O)N2CCN(C)CC2)c1 | 4.1%
COc1cc(/C=N/n2cnnc2)cc(Br)c1OCCOc1ccc(C(C)(C)C)cc1 | 6.5%
O=C(Nc1ccc(Br)c(Cl)c1)C(c1ccccc1)c1ccccc1 | 4.5%
COC(=O)C(NC(=O)CCC1CCCCC1)C12CC3CC(CC(C3)C1)C2 (centres undefined) | 13.9%
CS(=O)(=O)N1CCN(Cc2ccc(Br)cc2)CC1 | -1.6%
CCOCCOC(=O)c1ccc(NC(=O)c2ccccc2C)cc1 | 7.2%
CCc1c(C)sc(NC(=O)CCc2ccc(OC)cc2)c1C#N | 4.9%
O=C(CCCN1C(=O)c2cccc3cccc(c23)C1=O)N1CCN(Cc2ccc3c(c2)OCO3)CC1 | 77.5% (active)
CCOc1cc(C2NC(=S)NC(C)=C2C(=O)Nc2ccccc2C)ccc1O (centres undefined) | -0.3%
O=C(CCN1C(=O)c2cccc3cccc(c23)C1=O)OCCCc1ccncc1 | 5.7%
COc1ccccc1/C=N/NC(=O)c1cc(C23CC4CC(CC(C4)C2)C3)[nH]n1 | 3%
Cc1cc(NC(=O)COC(=O)/C=C/c2ccc([N+](=O)[O-])cc2)no1 | 1.8%
CC(=O)Nc1ccc(S(=O)(=O)Nc2ccc(Br)c(Cl)c2)cc1 | 5.8%
COc1cccc(/C=N/NC(=O)c2cc(-c3ccc4ccccc4c3)n[nH]2)c1 | 5.9%
COC(=O)C1=CNC=C(C(=O)OC)C1c1cc(C)ccc1C | 10%
COc1cccc(/C=N/N2CCN(Cc3ccc(Cl)cc3)CC2)c1 | -4.1%
O=C1C(=O)N(Cc2ccccc2)C(c2ccc(F)cc2)/C1=C(/O)c1ccccc1 (centres undefined) | 6.2%
COc1cc2ccccc2cc1C(=O)Nc1ccccc1C | -5.9%
COc1ccc(C2CC(=O)C3=C(C2)Nc2ccccc2NC3c2cc3c(cc2[N+](=O)[O-])OCO3)cc1 (centres undefined) | -4.3%

SMILES | relative survival (cellular ATP)
COc1ccc(NC(=O)c2cccc(F)c2)cc1OC | 24.8%
O=C(Nc1ccc(Br)cn1)c1cc2n(n1)C(C(F)(F)F)CC(c1cccs1)N2 (centres undefined) | -3.5%
NC(=O)c1c(NC(=O)c2ccc(Br)cc2)sc2c1CCCCCC2 | 3.1%
COc1cc(OC)cc(C(=O)Nc2cccc(S(N)(=O)=O)c2)c1 | -2.7%
Cc1ccc(Cl)cc1NC1=CC(=O)CC(C)(C)C1 | 10.7%
O=C1C=CC(=O)N1Nc1c(Cl)cc(Cl)cc1Cl | -7.8%
COc1ccccc1/C=C1/SC(=S)N(CCC(=O)N2c3ccccc3Sc3ccc(Cl)cc32)C1=O | 10%
Cc1ccc(C2=NNC(c3ccc(Cl)cc3Cl)S2)cc1 (centres undefined) | -7.4%
COC(=O)C1=C(C)N=c2s/c(=C\c3ccc(N(C)C)cc3)c(=O)n2C1c1ccccc1Cl (centres undefined) | 0.6%
NNC(=O)c1n[nH]c2c1CCCCCCCCCC2 | -1.8%
Cc1c(C(=O)Nc2ccc(NC(=O)c3ccc(C(C)(C)C)cc3)cc2)cccc1[N+](=O)[O-] | 0.1%
CC1=NN(c2ccc(S(N)(=O)=O)cc2)C(=O)/C1=C\c1ccc(-c2cc([N+](=O)[O-])ccc2C)o1 | -4.8%
Cc1[nH]n(-c2ccccc2)c(=O)c1C(c1ccc(C(F)(F)F)cc1)c1c(C)[nH]n(-c2ccccc2)c1=O | 4.8%
O=C(NCCCCOc1ccccc1)C(O)(c1ccccc1)c1ccccc1 | 5.8%
COc1cc(NC(=O)COc2ccc(Br)cc2C(C)(C)C)c(OC)cc1Cl | 11.7%
COc1cc(OC)cc(C(=O)N/N=C(\C)CC(=O)Nc2ccccc2-c2ccccc2)c1 | 66% (active)
CCOC1CC(c2ccccc2)=NN1c1ccccc1 (centres undefined) | 2.7%
NS(=O)(=O)c1ccc(CCNC(=O)c2cccs2)cc1 | -2.4%
COc1ccc(-c2cc(C(=O)Nc3c(C)cccc3C)c3ccccc3n2)cc1 | 0.1%
CSc1ccc(CN2CCN(C(=O)c3cccc(F)c3)CC2)cc1 | 7.7%
